Measurements published in PubChem BioAssay.

Biological target: NADPH oxidase 2 (Homo sapiens) (UniProt P04839)
Experiment: NOX2-dependent H2O2 signal modulators, primary screen, NOX inhibitor project, cell-based, HEK293-NOX2, PMA-stimulated, Amplex Red fluorescence (AID 1159); note: test concentration not given here
Details: 45 min, higher = more signal, called active from +8 up or from −8 down

Sequence of NADPH oxidase 2 (Homo sapiens) (P04839 whole entry, looked up): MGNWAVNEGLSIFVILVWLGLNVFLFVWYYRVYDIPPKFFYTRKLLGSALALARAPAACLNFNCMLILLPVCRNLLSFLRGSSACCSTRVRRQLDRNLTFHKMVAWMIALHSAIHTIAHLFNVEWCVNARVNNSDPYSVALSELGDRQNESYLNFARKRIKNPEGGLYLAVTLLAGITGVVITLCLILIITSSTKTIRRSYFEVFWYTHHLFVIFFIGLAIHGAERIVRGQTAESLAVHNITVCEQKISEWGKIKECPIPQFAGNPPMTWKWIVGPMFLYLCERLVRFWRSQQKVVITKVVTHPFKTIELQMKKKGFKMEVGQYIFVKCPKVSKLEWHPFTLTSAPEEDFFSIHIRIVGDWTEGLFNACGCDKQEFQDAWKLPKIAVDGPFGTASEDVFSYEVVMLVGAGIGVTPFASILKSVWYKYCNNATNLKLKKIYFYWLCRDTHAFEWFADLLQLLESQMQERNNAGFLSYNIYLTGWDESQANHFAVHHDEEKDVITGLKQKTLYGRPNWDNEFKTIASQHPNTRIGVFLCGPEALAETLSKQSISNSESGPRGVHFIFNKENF

z-score, inactive:
COC1(C)CN(Cc2ccccc2Br)[C@H](/C=C/c2ccccc2)[C@H](Cc2ccccc2)O1 (stereo not given in full) -0.112
CN(C)C(=O)[C@@]1(Cc2ccccc2N=[N+]=[N-])COC(c2ccc(OCCCO)cc2)=N1 -1.99
CC(C)N1CC=CC23O[C@@H]4C=CCCOC(=O)C4[C@H]2C(=O)N(CCO)[C@@H]3C1=O (stereo not given in full) 1.37
C=C[C@@H](C)[C@H](OC(=O)Nc1ccc(SC)cc1)c1ccc(OCCO)cc1 -0.329
COC(=O)[C@@]1(Cc2ccc(OC)cc2)[C@H]2c3cc(C(=O)N(C)C)n(CCc4c[nH]c5ccc(O)cc45)c3C[C@H]2CN1C(=O)c1ccccc1 0.689
COc1cc2c(cc1OC)CN(C(=O)[C@H]1[C@@H]3C(=O)O[C@@H](c4ccccc4)[C@@H](c4ccccc4)N3[C@@H](c3ccc(OCCO)cc3)[C@]13C(=O)Nc1ccc(C#CCCO)cc13)CC2 1.46
COc1cc(CO)cc(I)c1O[C@H]1C=C(C(=O)NCCO)C[C@@H](N(CC2CCCCC2)C(=O)c2ccc(C(F)(F)F)cc2)[C@@H]1O -0.363
COC(=O)[C@@]1(Cc2ccc(F)cc2)[C@H]2c3cc(C(=O)N4CCCC4)n(CCc4c[nH]c5ccc(OC)cc45)c3C[C@H]2CN1C(=O)c1ccccc1 -3.07
COCC(=C=CC[C@H](O)c1ccc(OCCO)cc1)C[C@H](O)COCc1ccccc1 -1.6
CC=CC(O)C1C=CC2C(=O)N(C)C(=O)C2N1N1CCCCC1 (stereo not given) -0.605
[N-]=[N+]=NCc1ccccc1C[C@]1(C(=O)NCC(O)CO)N=C(c2ccc(OCCCO)cc2)O[C@H]1c1ccccc1CN=[N+]=[N-] (stereo not given in full) -1.97
NCCCCCCNC(=O)[C@H]1C[C@H]2C(=O)N[C@@H](Cc3ccccc3)C(=O)N2[C@H]1c1ccc(O)cc1 1.81
CCCCC(=C=CC[C@@H](O)c1ccc(OCCO)cc1)C[C@@H](O)COCc1ccccc1 -2.67
O=C(O)[C@]1(Cc2ccccc2)N=C(c2ccc(OCCCO)cc2)O[C@@H]1c1ccccc1 0.26
CC(C)C(=C=CC[C@@H](O)c1ccccc1OCCO)C[C@@H](O)COCc1ccccc1 0.0182
O=C1O[C@@H](c2ccccc2)[C@@H](c2ccccc2)N2[C@@H](c3ccc(O)cc3)[C@]3(C(=O)Nc4ccccc43)[C@@H](C(=O)Nc3nc4ccccc4s3)[C@H]12 0.642
O=C(N1CCCCC1)[C@@]1(Cc2ccccc2)COC(c2ccc(OCCCO)cc2)=N1 -4.59
CO[C@H]1O[C@H](CO)[C@@H](OC(=O)Nc2ccc(C(F)(F)F)cc2)[C@H](OC(=O)Nc2ccc3c(c2)OCO3)[C@H]1OC(=O)Nc1ccc2c(c1)OCO2 -4.33
COc1cc(CO)cc(I)c1O[C@H]1C=C(C(=O)NCCO)C[C@@H](NCc2ccccc2F)[C@@H]1O 0.0575
CCCNC(=O)[C@@]1(c2ccc([N+](=O)[O-])cc2)CC(=O)N(C2CCCCC2)[C@@H]1c1ccc(CO)cc1I 1.02
CCOC(=CC(=O)OC)CC(O)c1cccc(Cl)c1 (stereo not given) 0.112
Cc1ccc(S[C@]2(C(=O)NC(C)C)CC(=O)N(Cc3ccccc3C(F)(F)F)[C@@H]2c2ccc(CO)cc2I)cc1 0.95
CO[C@H]1O[C@H](CO)[C@@H](OC(=O)c2ccc(Br)cc2)[C@@H]2OC(=O)[C@@H](Cc3ccc4ccccc4c3)C/C=C/C[C@H](Cc3ccc4ccccc4c3)C(=O)O[C@@H]12 1.76
COC(=O)[C@@]1(Cc2ccc(OC)cc2)[C@H]2c3cc(C(=O)N(C)C)n(Cc4nc5ccccc5[nH]4)c3C[C@H]2CN1C(=O)c1ccccc1 0.576
COCCCNC(=O)[C@]1(Cc2ccccc2N=[N+]=[N-])N=C(c2ccc(OCCCO)cc2)O[C@@H]1c1ccccc1N=[N+]=[N-] -1.23
